Source: PubChem BioAssay (National Center for Advancing Translational Sciences (NCATS))
Compounds with a hit are over-represented: about 10% of the library has one in this group of screens.
hNpr1 antagonist: human Npr1 receptor antagonism | P16066 | HEK293 hNpr1 GloSensor cGMP, ANP-stimulated luminescence | AID 1347048 | 1.6% of 76,000 active | Potency, µM (series often up to 46.3 µM), for the others: at the top dose activity change, negative = inhibition, actives largely listed as inhibitors; calls by dose curve; further: nearly all actives have a fitted effect of over 60% in size
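Compound pre-incubated 30 min at room temperature on GloSensor-loaded HEK293 cells stably carrying hNpr1 and the pGS-40F cGMP biosensor. Stimulation uses hNppA at 0.1 nM final; luminescence is taken at baseline and 20 min post-agonist.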
GPT2 inh: blocks human glutamate pyruvate transaminase 2; Recombinant GPT2, coupled pyruvate oxidase/HRP Amplex Red fluorescence; AID 1671188; Potency, µM (doses to about 57.7 µM), inactives show top-dose activity change, negative = inhibition, actives largely listed as inhibitors; 0.25% of 100,000 active; Q8TD30; further: nearly all actives have a fitted effect of over 60% in size
Target sequence (Q8TD30 whole entry, looked up): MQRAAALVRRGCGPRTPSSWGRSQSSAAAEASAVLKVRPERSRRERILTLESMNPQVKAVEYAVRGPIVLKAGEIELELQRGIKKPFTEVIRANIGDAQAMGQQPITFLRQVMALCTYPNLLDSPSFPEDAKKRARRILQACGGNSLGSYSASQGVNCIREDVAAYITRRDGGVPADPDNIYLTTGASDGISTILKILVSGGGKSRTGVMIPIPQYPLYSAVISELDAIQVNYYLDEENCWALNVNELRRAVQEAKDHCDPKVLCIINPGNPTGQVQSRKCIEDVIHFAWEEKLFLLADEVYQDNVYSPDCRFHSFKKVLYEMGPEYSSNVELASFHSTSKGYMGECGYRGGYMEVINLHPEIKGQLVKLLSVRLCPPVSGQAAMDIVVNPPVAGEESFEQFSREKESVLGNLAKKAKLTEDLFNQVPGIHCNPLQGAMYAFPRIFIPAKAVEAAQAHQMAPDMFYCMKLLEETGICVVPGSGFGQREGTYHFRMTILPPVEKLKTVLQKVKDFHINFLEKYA
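GPT2 10ng/uL, a-KG 250uM, L-Ala 2mM, HEPES pH7.5 + 0.0001% Tween; 30 min RT. Then Amplex mix (PO/HRP/ThPP), 30 min RT dark, fluorescence. AOA 50uM used as positive control.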
HEK cytotox: kills HEK 293 cells; HEK 293 viability, ATP luminescence (CellTiter-Glo), 48-72 h; Potency, µM (titrated, usually from 115 µM), inactives show at the highest dose activity change, negative = cytotoxicity, most hits filed as inhibitors; 6.6% of 94,000 active; AID 1345083; further: nearly all actives have a fitted effect of over 60% in size
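250 HEK 293 cells/well; compound by pintool; incubated 48 or 72 hr at 37 degree Celsius; CellTiter-Glo added, 10 min RT, luminescence imaged.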
FLuc inh: inhibitors of firefly (Photinus pyralis) luciferase | P08659 | purified P. pyralis luciferase, luminescence, biochemical | Potency, µM (highest dose often 115 µM), actives largely listed as inhibitors | 2.5% of 76,000 active; further: nearly all actives have a fitted effect of over 65% in size
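Luminescence read by CCD imager after adding enzyme (10nM final) to wells holding compound, titrated in qHTS. Substrates 10uM each D-luciferin and ATP; buffer 50mM Tris acetate pH 7.5, 10mM Mg acetate, Tween-20, BSA.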
3T3 cytotox: kills NIH 3T3 cells | NIH 3T3 viability, CellTiter-Glo ATP luminescence, 48-72 h | Potency, µM (doses to about 96.7 µM), inactives show at the highest dose activity change, negative = cytotoxicity, usual class: inhibitors | 4.3% of 94,000 active; further: nearly all actives have a fitted effect of over 55% in size
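Cytotoxicity is measured as loss of cellular ATP: NIH 3T3 cells (400/well) are exposed to compound for 48 or 72 hr at 37 °C, then CellTiter-Glo luminescence is imaged after 10 min at room temperature.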
* marks the source's active call; other numbers are inactive results; i = inactive; u = inconclusive; x = no result given; ! = repeats disagree; [ ] = dose if it differs, or a comment. Unless noted, the call rests on the fitted dose curve; in most records, active means well fitted curve in the direction sought with a large enough effect; inconclusive means small, poorly fitted or top-dose-only effect, or another doubt; inactive means no such curve, though single readings can be large; an effect the other way counts as inactive or inconclusive. On the % scale 0 is the no-effect control and ±100 the full control effect; potency means the concentration at half of the fitted maximal effect.

SMILES	hNpr1 antagonist	GPT2 inh	HEK cytotox	FLuc inh	3T3 cytotox
COc1ccc(CCNC(=O)c2ccc3nnc(-c4ccc(F)cc4)n3c2)cc1	x	i	-12%	x	-23%
CC(=O)N1CCCC(C(=O)N2CCC(N3Cc4cccn4C3=O)CC2)C1 (centres undefined)	x	i	i	x	3%
Cc1noc2c(N3CCNC(=O)C3)cc(-c3cccs3)nc12	4%[70.6 µM]	1%[88.5 µM]	u	i	32µM*
O=C(NCCNC(=O)c1ccc(-c2cncnc2)cc1)Nc1ccc(Cl)cc1	x	x	u	x	-9%
COc1ccc(-n2nc(C)c([C@H]3C=C[C@@H](OC(=O)Nc4ccc(Br)cc4)C3)c2C)cc1	11µM*	i	u	35µM*	u
O=C(Cc1cccc(F)c1)N1CCC(OCCOc2cccnc2)CC1	x	i	-29%	x	-23%
COCCn1c(=O)c(C(=O)N2CCN(C(=O)c3ccccc3F)CC2)nc2cccnc21	x	i	0%	x	-15%
Cc1cccc(OCC(=O)NCCn2cccc2-c2nc(-c3ccc4c(c3)OCO4)no2)c1	-16%	i	u	14µM*	u
O=C1Nc2ccc(-c3cccc(C(F)(F)F)c3)cc2C(=O)N2CCN(C(=O)NC3CCCCC3)C[C@H]12	1%	1%	35µM*	i	u
COCCNc1ncc(-c2ccncc2)c2c1OCC2	4%[70.6 µM]	i	-26%[230 µM]	i	u
CN(Cc1ccccc1)C(=O)[C@@H]1Cc2nc[nH]c2CN1C(=O)CC(C)(C)CC(=O)O	6%[70.6 µM]	-6%[88.5 µM]	1%[172 µM]	i	3%[138 µM]
Cc1ccc(Nc2ccnc(N3CCC(C(=O)NCC4CCCCCC4)CC3)n2)cc1	x	-7%	u	x	18µM*
Cc1ccc(CN2CCC3(CC2)COc2ccccc2C(=O)N3)cc1	-4%	4%	28µM*	i	u
O=C(Cc1ccc(F)cc1)N1CCC2(CC1)CC(c1cccc(C(F)(F)F)c1)=NO2	x	x	50µM*	x	40µM*
COCCNC(=O)C1(C)CCc2cnc(NCc3ccccc3)nc21 (centres undefined)	8%[70.6 µM]	1%[88.5 µM]	-26%[172 µM]	i	89µM*
COc1cccc(-c2cc3c(=O)n(CCNC(=O)Cc4ccsc4)ccn3n2)c1	-3%	i	u	28µM*	-25%
CN1Cc2c(cc(N3CCOCC3)nc2-c2cccc(C(F)(F)F)c2)C1=O	-17%[70.6 µM]	u	-40%[172 µM]	i	5.6µM*
O=C(c1ccc(Cl)cc1)N1CCC(N2CCCOC2=O)CC1	x	i	-14%	x	-12%
CN(Cc1ccccc1)Cc1nc2c(n1Cc1ccccc1)C(=O)N(Cc1ccccc1F)CCN2	0%	i	40µM*	i	u
Fc1cccc(-c2cc(-c3cn[nH]c3)c3cncn3c2)c1	-13%[70.6 µM]	0%[88.5 µM]	u	i	u
COc1cccc(CN2CC(O)CN(S(=O)(=O)c3ccc(F)cc3)CC2=O)c1OC (centres undefined)	x	x	-19%	x	u
CCc1cccc2c(C(CC(=O)NCCc3ccc(OC)c(OC)c3)c3ccccc3OC)c[nH]c12 (centres undefined)	-14%	-10%	35µM*	i	u
COc1ccc2nc(NC(=O)Nc3ccccc3)sc2c1	x	-12%	x	x	x
COCCn1c(=O)c2c(n1Cc1ccccc1)CN(Cc1cccc(C)n1)CC2	-3%[70.6 µM]	i	-10%[172 µM]	i	u
Cc1nc(CN2C[C@H](C(=O)Nc3ccccc3)C[C@@H]2c2ccc(F)cc2)cs1	0%[70.6 µM]	-20%[88.5 µM]	71µM*	i	u
COCCn1c(=O)c2c(n1Cc1ccccc1)CN(C(=O)c1cc3ccccc3n1C)CC2	-1%	i	-11%	i	28µM*
O=C(c1ccc(F)c(F)c1)N1CCC(n2cc(-c3nc(-c4ccccc4)no3)nn2)C1 (centres undefined)	11µM*	i	40µM*	u	u
COc1ccc(CC(=O)N2CCN(C(=O)c3cccc(-c4cccc(OC)c4)c3)CC2)cc1	x	-6%	u	x	u
